This is a sample that favours compounds with a hit; in the whole collection about 2.3% have one here.
ATXN2 expr inh = inhibitors of ATXN2 expression. HEK-293 ATXN2-luciferase reporter, luminescence, 24 h. hit rate 0.72% among 360,000. Potency, µM (highest dose often 57 µM), inactives show top-dose activity change, negative = inhibition, actives largely listed as inhibitors. AID 1745845; note: % is set by controls: 0 for no effect and ±100 for the full control effect; nearly all actives have a fitted effect of over 55% in size
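ATXN2-luciferase reporter cells (luciferase flanked by upstream and downstream ATXN2 gene portions) were treated 24 h at 37 °C with compounds at up to 57 uM. SteadyGlo luminescence gave expression; GF-AFC fluorescence gave viability.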
HepG2 tox-1 = counter-screen for TGF-b inhibitors: cytotoxicity in HepG2 cells. HepG2 CAGA-GFP viability, ATP luminescence, 18 h. Potency, µM (doses to about 46.1 µM), for inactives: at the top dose activity change, negative = cytotoxicity, most hits filed as cytotoxic. hit rate 0.76% among 410,000. AID 588856
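HepG2 CAGA-GFP cells (1000/well, DMEM with 1% FBS) received compound, then TGF-beta at 500 pg/mL final, and were incubated 18 hours at 37 degrees C. Viability was read by CellTiter-Glo luminescence. Media-only wells were set as complete cell-killing and DMSO as no toxicity.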
S2 tox = viability counter-screen for ATXN expression inhibitors. AID 651635. Potency, µM (top dose mostly 56.7 µM), most hits filed as cytotoxic. hit rate 0.49% among 400,000. S2 cells (HEK-293 line with an ATXN2-luciferase reporter) viability, CellTiter-Fluor protease fluorescence, 24 h; note: nearly all actives have a fitted effect of over 40% in size
TGFb SMAD3 inh = TGF-b pathway inhibition. Potency, µM (titrated, usually from 46.1 µM), for inactives: at the highest dose activity, negative = inhibition, actives largely listed as inhibitors. AID 588855. hit rate 1.2% among 410,000. HepG2 CAGA-GFP TGF-b/SMAD3 reporter, GFP fluorescence, 18 h; TGF-beta stimulated, 500 pg/mL final; note: % is set by controls: 0 for no effect and ±100 for the full control effect; nearly all actives have a fitted effect of over 65% in size
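Using HEPG2 CAGA-GFP reporter cells at 1000 cells/well, we pinned test compounds, stimulated with recombinant TGF-beta (500 pg/mL final) and measured total well GFP after 18 h.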
TGFb confirm = confirmation of TGF-b signaling inhibitors in HepG2 reporter cells; Potency, µM (titrated, usually from 46.1 µM), for the others: at the top dose activity, negative = inhibition, actives largely listed as inhibitors; AID 720534; shares compounds with TGFb SMAD3 inh; HepG2 CAGA-GFP TGF-b reporter, GFP fluorescence, 18 h; cells stimulated with TGF-beta, 500 pg/mL; hit rate 63% among 1,600; note: % is set by controls: 0 for no effect and ±100 for the full control effect; nearly all actives have a fitted effect of over 65% in size
HepG2 tox-2 = HepG2 cytotoxicity, TGF-b inhibitor counterscreen; shares compounds with TGFb SMAD3 inh; HepG2 CAGA-GFP viability, ATP luminescence, 18 h; cells stimulated with TGF-beta, 500 pg/mL; Potency, µM (series often up to 46.1 µM), inactives show at the top dose activity, negative = cytotoxicity, hits mostly inhibitors; hit rate 27% among 1,600; note: % is set by controls: 0 for no effect and ±100 for the full control effect; nearly all actives have a fitted effect of over 70% in size
TGFb CCL64 inh = blocks TGF-b signaling in CCL64 reporter cells | shares compounds with TGFb SMAD3 inh | CCL64 CAGA-GFP reporter, TGF-b stimulated, GFP fluorescence, 18 h | Potency, µM (titrated, usually from 46.1 µM), for the others: top-dose activity, negative = inhibition, hits mostly inhibitors | hit rate 41% among 1,600; note: nearly all actives have a fitted effect of over 65% in size
COP TGFb inh = TGF-b inhibition validated with COP promoter. shares compounds with TGFb SMAD3 inh. HepG2 COP-GFP TGF-b reporter, GFP fluorescence, 18 h; cells stimulated by added recombinant TGF-beta. Potency, µM (doses to about 46.1 µM), without a hit: top-dose activity, negative = inhibition, usual class: inhibitors. hit rate 3% among 1,600; note: nearly all actives have a fitted effect of over 70% in size
* = called active by the depositor; i = inactive; ? = inconclusive; / = no result shown; [ ] = another dose, or the depositor's remark. Calls come from the whole dose curve; as a rule, active = well fitted curve in the direction sought with a large enough effect; inconclusive = small, poorly fitted or top-dose-only effect, or another doubt; inactive = no such curve, though single readings can be large; an effect the other way counts as inactive or inconclusive. Potency is the fitted concentration of half-maximal effect.

SMILES | ATXN2 expr inh | HepG2 tox-1 | S2 tox | TGFb SMAD3 inh | TGFb confirm | HepG2 tox-2 | TGFb CCL64 inh | COP TGFb inh
CN(C)CCCN(C(=O)c1ccco1)c1nc2ccc(Cl)cc2s1 | ? | -32% | / | ? | / | / | / | /
CC(C)C[C@H]1CN=C(Nc2ccccc2)N1CC1CCCC1 | -9% | 9% | ? | 12% | / | / | / | /
O=C(CN(Cc1ccc(Br)cc1)S(=O)(=O)c1ccccc1)NCc1cccnc1 | -9% | -7% | i | -1% | / | / | / | /
OCCCNc1c2ccccc2nc2ccccc12 | ? | 23% | ? | 4.5µM* | 13µM* | 13µM* | ? | 25%
Cc1ccc(NCCCn2cnc3c(OCc4ccccc4)ncnc32)cc1C | ? | -24% | ? | 18µM* | 6.5µM* | ? | ? | 67%
O=C(CSc1nnc(COc2cccc3cccnc23)o1)N1CCc2ccccc21 | -29% | -37% | i | ? | ? | ? | -28% | 39%
O=C(N/N=C/c1cn(Cc2ccccc2)c2ccccc12)c1ccncc1 | -22% | 0% | / | ? | 1.2µM* | 2.3µM* | 4% | -22%
C[C@@H](CN1C2=NC[C@H](Cc3ccc(O)cc3)N2C[C@H]1Cc1ccc(O)cc1)NC(=O)CCC1CCCCC1 | 13% | 0% | i | 0% | / | / | / | /
Cn1nnnc1Sc1c(Cl)cccc1[N+](=O)[O-] | 4%[11.3 µM] | 2% | i | -21% | / | / | / | /
CCOc1ccc(C(=O)c2cc([N+](=O)[O-])ccc2N2CCOCC2)cc1 | 5% | -32% | i | 1.1µM* | ? | -3% | 0.73µM* | 1%
NC(=O)c1sc(-c2ccsc2)cc1NS(=O)(=O)c1ccc(C(F)(F)F)cc1 | -27% | -24% | i | ? | 23µM* | ? | ? | 74%
COc1ccc2nc(SCc3ncc(C)c(OC)c3C)[nH]c2c1 | 5% | / | i | / | / | / | / | /
Cc1ccccc1CN(CC(=O)Nc1cccc([N+](=O)[O-])c1)S(=O)(=O)c1ccc(Cl)cc1 | -35% | -28% | ? | 11µM* | 10µM* | ? | 2.3µM* | 71%
O=C(CC12CC3CC(CC(C3)C1)C2)Nc1cccc2nc(NCCNCCO)ccc12 | -4% | / | / | / | / | / | / | /
Cn1c(=O)c2cc(NC(=O)Cc3ccccc3F)ccc2n1-c1ccc(C(C)(C)C)cc1 | -12% | -19% | ? | ? | / | / | / | /
COc1ccc(C2CC(c3ccccc3OC(C)=O)=NN2C(=O)/C=C/c2ccccc2)cc1OC (stereo not drawn) | -7% | -21% | i | 10µM* | 18µM* | -25% | ? | 2%
Cc1cc(OCCCC(=O)Nc2cccc(-n3cnnn3)c2)ccc1Cl | / | -16% | ? | 13µM* | ? | ? | -3% | 65%
COc1cc(C(C)=O)ccc1OCC(=O)Nc1ccc(S(=O)(=O)N2CCCCC2)cc1 | / | 0% | ? | -1% | / | / | / | /
O=C(NC1CCCCC1)c1ccc(CSc2nc3ccncc3n2Cc2cccc(F)c2)cc1 | ? | -20% | ? | ? | / | / | / | /
Cc1cccc2cc(CN(C(=O)c3ccc(-c4ccc(F)cc4)cc3)C3CC3)c(N3CCC(O)CC3)nc12 | / | / | i | / | / | / | / | /
CCCCCOc1ccc(Br)cc1CSC(=N)N | / | -102% | / | ? | / | / | / | /
CNC1[C@H](O)C(O[C@@H]2C(O)C(O[C@H]3O[C@H]([C@@H](C)NC)CC[C@H]3N)[C@@H](N)C[C@H]2N)OC[C@]1(C)O (stereo partly drawn) | -5% | / | / | / | / | / | / | /
c1ccc(Nc2nc(NCc3ccco3)c3ccccc3n2)cc1 | -31% | -77% | i | ? | / | / | / | /
Cc1cnc(Nc2ccc(CN3CCOCC3)cc2)nc1Nc1cccc(S(=O)(=O)NC(C)(C)C)c1 | -9% | / | / | / | / | / | / | /
CC(=O)c1ccc(C(=O)N(CCCN(C)C)c2nc3c(C)c(C)ccc3s2)cc1 | -31% | -57% | i | ? | / | / | / | /
SMILES | ATXN2 expr inh | HepG2 tox-1 | S2 tox | TGFb SMAD3 inh | TGFb confirm | HepG2 tox-2 | TGFb CCL64 inh | COP TGFb inh
CCc1ccc(NC(=O)Cn2c(SCc3ccc(C)cc3)nc3ccncc32)cc1 | / | -29% | / | ? | / | / | / | /
O=C(Nc1ccccn1)c1ccc([N+](=O)[O-])o1 | / | -102% | i | 10µM* | 16µM* | ? | ? | 22%
Cc1nc2ccc(S(=O)(=O)NCC(=O)Nc3cccc(F)c3)cc2s1 | / | -2% | i | ? | -8% | 6% | -9% | -1%
Nc1nc(N)c2c(ccc3c2ccn3Cc2cccc([N+](=O)[O-])c2)n1 | ? | -98% | ? | 3.5µM* | 4.6µM* | 0.29µM* | ? | 13µM*
Cc1ccc(-c2ccnc(-n3ncc(C(=O)NC[C@@H]4CCCN5CCCC[C@H]45)c3C3CC3)n2)o1 | / | / | i | / | / | / | / | /
COc1ccc2c(c1)/C(=C\c1cccc(/C=C3/C(=O)Nc4ccc(OC)cc43)n1)C(=O)N2 | 3.2µM* | -37% | / | 1.3µM* | 2.9µM* | 2.6µM* | 1.5µM* | 49%

Assay outcomes: PubChem, National Center for Advancing Translational Sciences (NCATS)
